The results in this text go back to PubChem BioAssay.

Assay [1] relates to Human papillomavirus type 1a protein E7 (residues 44-93). The assay can be described thus: HPV1a E7 fragment binders on microarrays, primary screen, biochemical, small-molecule microarray, residues 44-93, 635 nm fluorescence (AID 1108).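 Further: E7 fragment applied at 1 µg/mL in TBST for 1 h at 4 C; score combines spot fluorescence with its signal to noise ratio.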 The settings on record: small-molecule microarray binding, fluorescence 635 nm; higher = more signal.
The nature of assay [2]: modulators of HCV replicon luciferase signal, primary screen, HCV replication inhibitor project, Huh7 cells, luciferase reporter (AID 1109).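 Further: huh7 hepatoma cells harbouring a luciferase neomycin HCV replicon reporter; luciferase luminescence as measure of HCV replicon replication; test concentration not given here.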 The following applies: 48 h, higher = more signal.
Assay [3] concerns the target Left-right determination factor 2 (Homo sapiens) (UniProt O00292). The assay can be described thus: LEFTY2 binders on small-molecule microarrays, primary screen, biochemical, small-molecule microarray, 635 nm fluorescence scan (AID 1110). The settings on record: LEFTY2 binding, higher = more signal.
In assay [4] the target is Calmodulin-1 (Homo sapiens) (UniProt P0DP23). The assay can be described thus: CALM1 binders on microarrays, EGTA buffer, profiling panel, biochemical, small-molecule microarray, Cy5-labelled CALM1 (AID 1111).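 Further: labelled calmodulin applied in Tris saline Tween buffer holding calcium plus EGTA and DTT.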 The settings on record: Cy5-CALM1 binding fluorescence, higher = more signal.
Assay [5] has the same target. Description: calcium-bound CALM1 binders on microarrays, profiling panel, artefact control for SMM control-protein annotation, biochemical, small-molecule microarray, Cy5-labelled CALM1, plus calcium (AID 1112).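 Further: score merges spot fluorescence with signal to noise from triplicate slides.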 The following applies: Cy5-CALM1 binding fluorescence, higher = more signal.
A short description of assay [6]: small-molecule microarray binders of probe aWnt5a, primary screen, biochemical, biotinylated probe, 635/667 nm fluorescence (AID 1113).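 Further: score merges 667 nm fluorescence intensity with signal-to-noise per printed feature.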 The following applies: higher = more signal.
The nature of assay [7]: small-molecule microarray binders of probe aShh, primary screen, biochemical, biotinylated probe, 635/667 nm fluorescence (AID 1114).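 Further: probe is biotin-labelled aShh protein from a stem cell growth factor screen; measures binding of labelled protein to compounds printed on the slide; score merges feature fluorescence at 667 nm with signal-to-noise.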 The following applies: higher = more signal.
The nature of assay [8]: small-molecule microarray binders of probe aNog, primary screen, biochemical, biotinylated probe, 635/667 nm fluorescence (AID 1115).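 Further: probe is biotinylated aNog protein used at 0.15 µg/mL for 1 h at 4 C; z-score combines 667 nm fluorescence of each spot with its signal to noise.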 The settings on record: higher = more signal.
Assay [9] addresses Torsin-1A-interacting protein 1 (Homo sapiens) (UniProt Q5JTV8). Description: LAP1 binders from COS7 cell lysate, primary screen, small-molecule microarray, 635/667 nm fluorescence (AID 1116). The following applies: COS7-hLAP1 lysate binding, 635 nm fluorescence, higher = more signal.
The target of assay [10] is Alpha-bungarotoxin (Bungarus multicinctus) (UniProt P60615). The assay can be described thus: alpha-bungarotoxin binders on microarray, profiling panel, artefact control for SMM control protein annotation, biochemical, small-molecule microarray, Alexa647 label, 635/667 nm fluorescence (AID 1117). The settings on record: alpha-BTX-A647 binding fluorescence, higher = more signal.
Alpha-bungarotoxin (Bungarus multicinctus), sequence (P60615 whole entry, looked up): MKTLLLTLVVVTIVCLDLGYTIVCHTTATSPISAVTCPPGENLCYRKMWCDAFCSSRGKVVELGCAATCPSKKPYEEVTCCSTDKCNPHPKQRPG

Torsin-1A-interacting protein 1 (Homo sapiens), sequence (Q5JTV8 whole entry, looked up): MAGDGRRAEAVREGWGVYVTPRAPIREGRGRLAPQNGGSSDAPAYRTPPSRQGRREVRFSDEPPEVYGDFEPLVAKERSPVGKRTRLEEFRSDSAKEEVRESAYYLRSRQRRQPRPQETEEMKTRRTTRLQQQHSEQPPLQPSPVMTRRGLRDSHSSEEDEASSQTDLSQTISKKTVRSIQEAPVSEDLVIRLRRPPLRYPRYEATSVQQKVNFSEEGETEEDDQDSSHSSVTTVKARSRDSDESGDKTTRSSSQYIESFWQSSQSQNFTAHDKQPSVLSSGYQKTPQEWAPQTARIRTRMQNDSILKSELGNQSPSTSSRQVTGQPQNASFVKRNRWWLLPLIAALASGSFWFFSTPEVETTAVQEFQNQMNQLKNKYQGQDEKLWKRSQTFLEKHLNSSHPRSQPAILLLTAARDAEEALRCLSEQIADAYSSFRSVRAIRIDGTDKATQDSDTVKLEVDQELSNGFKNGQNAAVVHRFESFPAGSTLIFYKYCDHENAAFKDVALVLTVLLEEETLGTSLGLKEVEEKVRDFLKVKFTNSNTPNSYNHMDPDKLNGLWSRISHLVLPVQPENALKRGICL
Left-right determination factor 2 (Homo sapiens), sequence (O00292 whole entry, looked up): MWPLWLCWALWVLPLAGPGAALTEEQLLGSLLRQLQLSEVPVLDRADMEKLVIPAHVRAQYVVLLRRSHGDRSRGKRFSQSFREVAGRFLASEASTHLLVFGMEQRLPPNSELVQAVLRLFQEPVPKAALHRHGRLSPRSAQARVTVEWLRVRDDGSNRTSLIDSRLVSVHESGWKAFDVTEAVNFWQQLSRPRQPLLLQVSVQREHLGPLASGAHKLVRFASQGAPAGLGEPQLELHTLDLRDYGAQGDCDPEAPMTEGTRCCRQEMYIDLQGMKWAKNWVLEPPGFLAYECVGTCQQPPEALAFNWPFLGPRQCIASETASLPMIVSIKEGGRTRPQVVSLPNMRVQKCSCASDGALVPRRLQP

Consider `N#Cc1ccc(NN2C(C(O)c3ccc(Br)cc3)C=CC3C(=O)N(c4ccccc4)C(=O)C32)cc1` (stereo not given), for which the composite z-score in assay [1] was -1.46; in assay [3] it was 0.503; in assay [4], 1.53; in assay [5], 0.141; in assay [6], 0.234; in [7], 0.162. Further, the figures for the composite z-score in [8], in assay [9] and in assay [10] were 2.03, 1.14 and 2.36, respectively. The z-score in assay [2] is -0.431.

On to `CC1CC/C=C\[C@H]2OC34C=CCN(C(C)C)C(=O)[C@H]3N(CCO)C(=O)[C@@H]4C2C(=O)O1` (stereo not given in full), for which the composite z-score in [1] was -0.21; in assay [3] it was -1.6; in [4], -0.377; in assay [5] it was 0.0947; in assay [6] it was -0.202; in assay [7], 0.0062. In addition, the composite z-score in assay [8] was -0.0926; in [9], -0.241; in assay [10] it was -1.22. Also, the z-score in assay [2] was -0.566.

For `CCCN1C(=O)[C@@]2(Cc3ccccc31)N=C(c1ccc(OCCCO)cc1)O[C@H]2c1ccccc1`, the composite z-score in assay [1] is 1.41; in assay [3] it was -0.256; in assay [4], 0.354; in assay [5], -0.29; in assay [6], 0.0857; in assay [7], 0.123. The composite z-score in assay [8] turned out to be 0.587; in [9], 1.28; in assay [10], 1.17. Also, the z-score in assay [2] is -2.52.

Take `CCOC(=O)C1=CC[C@@H](c2ccccc2)N(S(=O)(=O)c2ccc(C)cc2)[C@H]1c1ccccc1`: the composite z-score in [1] was 1.1; in [3], 0.0056; in assay [4] it was 0.578; in assay [5] it was 0.626; in assay [6] it was 0.0037; in assay [7], -0.138. The composite z-score is -0.0496 in [8], 0.46 in [9] and 0.995 in [10]. Further, in assay [2], the z-score is -0.667.

For the compound `COCCOC(=O)N1C(=O)[C@@]2(c3cc(C#CC4=CCCCC4)ccc31)[C@H](c1ccccc1OCCO)N1[C@H](c3ccccc3)[C@H](c3ccccc3)OC(=O)[C@H]1[C@@H]2C(=O)N1CCN(c2ncccn2)CC1`, the composite z-score is 1.28 in assay [1]; 0.718 in [3]; 0.501 in [4]; 0.466 in assay [5]; -0.206 in [6]; 0.0048 in [7]. In addition, the composite z-score was -0.404 in assay [8], 0.0174 in assay [9] and 0.511 in assay [10]. Moreover, in [2], the z-score is -2.1.

As to `COC(=O)[C@@]1(Cc2ccc(OC)cc2)[C@H]2c3cc(C(=O)N4CCCC4)n(CCc4c[nH]c5ccc(O)cc45)c3C[C@H]2CN1C(=O)c1ccccc1`, the composite z-score turned out to be 1.39 in assay [1]; 0.148 in assay [3]; 0.797 in assay [4]; 0.202 in [5]; 0.14 in assay [6]; 0.315 in assay [7]. Also, the composite z-score was 0.863 in assay [8], 1.4 in assay [9] and 0.485 in [10]. Further, the z-score in [2] is -1.51.

`C=CCNC(=O)[C@@H]1[C@H]2C(=O)O[C@H](c3ccccc3)[C@H](c3ccccc3)N2[C@H](c2ccc(O)cc2)[C@@]12C(=O)N(C(=O)OCCOC)c1ccc(C#CC3=CCCCC3)cc12`: the composite z-score in assay [1] was 1.36; in assay [3], 0.588; in assay [4] it was 0.544; in assay [5] it was -0.0251; in assay [6], -0.0685; in assay [7], -0.0769. The composite z-score in [8] came out at 0.185; in assay [9] it was 0.319; in assay [10], 0.662. Further, the z-score in assay [2] was -2.14.

Turning to `CS(=O)(=O)CCOC(=O)C1=CC(c2ccc(CO)cc2)=CC(C2CC2)N(Cc2sc3ccccc3c2Cl)C=C1C(=O)OCCS(C)(=O)=O` (stereo not given), the composite z-score in assay [1] was 0.491; in assay [3], 0.815; in assay [4], 0.0782; in assay [5], 0.0677; in assay [6] it was -0.0685; in [7], 0.199. Moreover, the composite z-score in [8] worked out at 0.611; in assay [9] it was 0.702; in assay [10], 1.89. Moreover, the z-score in assay [2] is -1.7.

In the case of `C=CCNC(=O)[C@@H]1[C@H]2C(=O)O[C@H](c3ccccc3)[C@H](c3ccccc3)N2[C@H](c2ccccc2OCCO)[C@@]12C(=O)Nc1ccc(C#CCCO)cc12`, the composite z-score was -0.489 in assay [1]; 1.2 in assay [3]; 0.142 in assay [4]; -0.0836 in assay [5]; -0.147 in [6]; -0.273 in assay [7]. Moreover, the composite z-score in assay [8] was -0.0965; in [9], 0.544; in [10], 0.0913. Besides, in assay [2], the z-score is -0.364.

In the case of `CN(C)C(=O)[C@@]1(Cc2ccccc2CN=[N+]=[N-])N=C(c2ccc(OCCCO)cc2)O[C@H]1c1ccccc1N=[N+]=[N-]`, the composite z-score was 1.45 in [1]; -0.553 in [3]; 1.73 in assay [4]; 1.11 in assay [5]; -0.191 in [6]; -0.138 in [7]. Moreover, the values for the composite z-score in assay [8], in [9] and in assay [10] were 1.84, 2.26 and 1.93, respectively. Besides, in assay [2], the z-score is -2.99.

For the compound `[N-]=[N+]=Nc1ccccc1C[C@]1(C(=O)N2CCOCC2)COC(c2ccc(OCCCO)cc2)=N1`, the composite z-score in assay [1] was 1.41; in assay [3], -0.253; in assay [4] it was 0.201; in assay [5], -0.554; in [6] it was 0.0317; in [7] it was 0.14. Also, the composite z-score in assay [8] is -0.527; in assay [9] it was 1.08; in assay [10], 0.664. Besides, in assay [2], the z-score is -1.72.

Regarding `O=C1C2C=CC(C(O)c3ccco3)N(Nc3ccccc3F)C2C(=O)N1c1ccccc1` (stereo not given), the composite z-score in assay [1] was 0.761; in assay [3], -0.46; in assay [4] it was 0.175; in assay [5] it was -0.0085; in [6], 0.115; in assay [7], 0.184. The composite z-score was determined as 0.742 in assay [8], 0.942 in [9] and 0.25 in assay [10]. For the same compound, the z-score in [2] was -0.137.
